Assay [1] is described as follows: CCTE_Shafer_MEA_acute_firing_rate_mean: CCTE's Neural Acute Assay for Mean Firing Rate, Shafer Lab (AID 2284009).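 Note: analyzed for loss of signal so actives lower firing rate relative to DMSO.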 In a few lines:
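Spontaneous spiking of primary rat cortical networks, DIV 13/15, 37 C. Compound 0.03-40 uM, n ≥3 wells; 40 min baseline vs 40 min treated. Endpoint fitted in loss-of-signal direction against DMSO.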

Assay [2] in a line: CCTE_Shafer_MEA_acute_burst_number: CCTE's Neural Acute Assay for Single-Electrode Bursts, Shafer Lab (AID 2284013). In a few lines:
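Burst totals were derived with adaptive spike detection (8x rms threshold) on filtered signals from rat cortical cultures; change relative to pre-treatment baseline after 40-min compound exposure (0.03-40 uM) was fitted in the negative direction against DMSO.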

The nature of assay [3]: CCTE_Shafer_MEA_acute_burst_duration_mean: CCTE's Neural Acute Assay for Mean Burst Duration, Shafer Lab (AID 2284014).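 Note: hits are decreases in mean burst duration relative to DMSO controls.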 In a few lines: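 Acute exposure of mature rat cortical networks (DIV 13 or 15) grown on microelectrode arrays to 0.03-40 uM compound. Mean burst duration compared with the 40-min pre-dose baseline over a 40-min post-dose recording at 37 C.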
A short description of assay [4]: CCTE_Shafer_MEA_acute_per_burst_spike_number_mean: CCTE's Neural Acute Assay for Average Number of Spikes Per Burst, Shafer Lab (AID 2284015).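 Note: hits are decreases in mean spikes per burst versus baseline.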 In a few lines: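 Rat primary cortical neurons on 48-well MEAs (DIV 13 or 15) were treated with 0.03-40 uM compound at 37 C. Mean spikes per burst over 40 min were recorded before and after exposure and expressed as percent change from baseline, relative to DMSO.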

Assay [5] can be described thus: CCTE_Shafer_MEA_acute_interburst_interval_mean: CCTE's Neural Acute Assay for Mean Interburst Interval, Shafer Lab (AID 2284016).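 Note: percent change of mean interburst interval versus each well's own pre-dose baseline; curves fitted for decrease in interburst interval relative to DMSO.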 In a few lines:
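Rat primary cortical neurons on 48-well MEAs at DIV 13 or 15 were exposed acutely to 0.03-40 uM. Spikes detected at 8x rms noise, 37 C. Mean interburst interval from 40 min recordings expressed as percent change from 40 min pre-treatment baseline.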

Assay [6] can be described thus: CCTE_Shafer_MEA_acute_burst_percentage_mean: CCTE's Neural Acute Assay for Percentage of Spikes in a Burst, Shafer Lab (AID 2284017).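 For AC50: curve fitted for loss of signal so potency reflects decreased burst percentage.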 In a few lines: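 Primary rat cortical neurons on 48-well MEA plates, treated on DIV 13 or 15 at 0.03-40 uM. Spikes detected at 8x rms noise at 37C; percent change from 40-min baseline to 40-min post-dose recording, fitted versus DMSO.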

The nature of assay [7]: CCTE_Shafer_MEA_acute_burst_percentage_std: CCTE's Neural Acute Assay for Standard Deviation of Burst Percentage, Shafer Lab (AID 2284018).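 Note: fitted in the negative direction so actives lower burst percentage SD.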 In a few lines: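 Primary rat cortical neurons on 16-electrode MEA wells were recorded 40 min at baseline (DIV 13 or 15), then 40 min after compound (0.03-40 uM), at 37 C. Well value is SD across electrodes of spikes-in-bursts/total spikes; endpoint is percent change, DMSO-referenced.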

A short description of assay [8]: CCTE_Shafer_MEA_acute_per_network_burst_spike_number_mean: CCTE's Neural Acute Assay for Average Number of Spikes in a Network Burst, Shafer Lab (AID 2284019).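 For AC50: curve fitted for loss of signal so actives reduce spikes per network burst.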 In a few lines: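 Acute exposure of rat primary cortical networks (DIV 13/15) on MEAs; adaptive spike detection at 8x rms noise, 37 C. Percent change in spikes per network burst after 40 min with compound (0.03-40 uM), negative direction vs DMSO.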

A short description of assay [9]: CCTE_Shafer_MEA_acute_per_network_burst_spike_number_std: CCTE's Neural Acute Assay for Standard Deviation of Number of Spikes in a Network Burst, Shafer Lab (AID 2284020).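 Note: fitted for decrease in spike-number SD versus DMSO so actives lower it.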 In a few lines: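 Acute MEA exposure, rat cortical neurons, 0.03-40 uM. Per-well % change versus own baseline; DMSO as negative control.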
The nature of assay [10]: CCTE_Shafer_MEA_acute_per_network_burst_electrodes_number_mean: CCTE's Neural Acute Assay for Mean Number of Electrodes in a Network Burst, Shafer Lab (AID 2284021).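 Note: curves fitted for decreases only so hits reduce electrodes per burst.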 In a few lines: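 Percent change from baseline in average electrode count per network burst, rat cortical cultures on 48-well MEAs; 40-min recordings each side of exposure, DIV 13 or 15; threshold 8x rms noise; DMSO as negative control.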

Assay [11] is described as follows: CCTE_Shafer_MEA_acute_network_burst_percentage: CCTE's Neural Acute Assay for Percentage of Network Bursts, Shafer Lab (AID 2284022).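 Note: curves fitted for loss so actives lower network burst percentage.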 In a few lines: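 On DIV 13 or 15, at least three wells of rat cortical neurons per compound are dosed at 0.03-40 uM. Spontaneous firing is detected at 8x rms noise for 40 min before and after dosing at 37 C. The percent change in network-burst spike share is reported.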

A short description of assay [12]: CCTE_Shafer_MEA_acute_cross_correlation_area: CCTE's Neural Acute Assay for Area of Cross Correlation, Shafer Lab (AID 2284024).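 Note: area under pooled inter-electrode spike cross-correlation near zero lag as percent change from own baseline; curves fitted for loss of cross-correlation area so actives lower synchrony.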 In a few lines:
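Extracellular recordings from cultured rat cortical neurons measure network synchrony as cross-correlation area; each well's post-compound value (0.03-40 uM, 40 min) is compared with its own 40 min baseline to give percent change.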

Assay [13] can be described thus: CCTE_Shafer_MEA_acute_cross_correlation_HWHM: CCTE's Neural Acute Assay for Cross Correlation at Half Width at Half Maximum, Shafer Lab (AID 2284026).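 For outcome: spontaneous network firing of rat primary cortical neurons on multiwell microelectrode arrays.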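 Note: percent change per well from pre-dose baseline in spike cross-correlogram half width; hits are a decrease in cross-correlogram half width relative to DMSO.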 In a few lines:
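Percent change in cross-correlogram half width at half maximum, narrower meaning more synchrony, was derived per well from paired 40-min recordings before and during exposure to 0.03-40 uM compound in rat cortical cultures at 37 C.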

Assay [14] can be described thus: CCTE_Shafer_MEA_acute_synchrony_index: CCTE's Neural Acute Assay for Synchrony, Shafer Lab (AID 2284027).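 Note: network synchrony index of spontaneous spiking in primary rat cortical neurons on MEAs; fitted for loss of signal so actives lower synchrony relative to DMSO.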 In a few lines: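 Acute exposure of rat primary cortical neurons (DIV 13 or 15) at 0.03-40 uM. Synchrony index, 40 min before vs after, as % change relative to DMSO control.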
Assay [15] in a line: CCTE_Harrill_HTTr_Viability_MCF7: CCTE's 6-hour Cell Viability Assessment for the High-Throughput Transcriptomics (HTTr) Platform, in MCF-7 cells cultured in DMEM + 10% fetal bovine serum, Harrill Lab (AID 2284010). In a few lines: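 Eight-point concentration series, six-hour exposure. Propidium iodide exclusion imaged to assess membrane integrity as a cytotoxicity readout; bidirectional fitting was done with DMSO as negative control and activity baseline.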

Assay [16] can be described thus: CCTE_Harrill_HTTr_Apoptosis_MCF7: CCTE's 6-hour Apoptosis Assessment for the High-Throughput Transcriptomics (HTTr) Platform, in MCF-7 cells cultured in DMEM + 10% fetal bovine serum, Harrill Lab (AID 2284011). In a few lines: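 Apoptosis in MCF-7 cells grown in DMEM with 10% fetal bovine serum was scored after a six hour exposure by high content imaging of caspase-3/7 activation (CellEvent Caspase 3/7 Green), with DMSO serving as negative control and baseline.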

Assay [17] in a line: CCTE_Harrill_HTTr_CellCount_MCF7: CCTE's Cell Proliferation Assessment for the High-Throughput Transcriptomics (HTTr) Platform, Harrill Lab (AID 2284012; active = hit-call score of the fitted dose curve at least 0.9, where 1 is the maximum;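 note: intended direction is loss of nuclei count meaning fewer cells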). In a few lines: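 For this full-screen endpoint, MCF-7 cultures received eight compound dilutions for six hours. Well nuclei counts from Hoechst imaging were analyzed relative to DMSO.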

We go through ten compounds from PubChem BioAssay (EPA / NIEHS).

Records with an inconclusive call do not appear. Calls of active or inactive are those of the source. Rule for the calls, unless noted: active = hit-call score of the fitted dose curve at least 0.9, where 1 is the maximum; inactive = score below 0.9.

Turning to `CCCc1ccccc1`, the compound was classed as inactive in assay [1], in assay [2], in assay [3], in assay [4], in assay [5] and in assay [6]. The call in [7], in assay [8], in assay [9], in [10], in [11] and in assay [12] was inactive. Besides, the outcome in assay [13] and in assay [14] was inactive.

For the compound `CC(C)CC(C)O` (stereo not given), the result in [15] and in assay [16] was inactive.

With `c1ccc2ncccc2c1`, the outcome in [15] and in assay [16] was inactive.

For the compound `Cn1c(=O)c2[nH]cnc2n(C)c1=O`, the outcome in assay [1], in assay [15], in [16], in assay [2], in assay [3] and in assay [4] was inactive. Further, the compound was classed as inactive in assay [5], in assay [6], in assay [7], in [8], in assay [9] and in assay [10]. In addition, the call in assay [11], in [12], in assay [13] and in assay [14] was inactive.

As usually defined, the AC50 is the concentration giving half of the maximal activity seen. Consider `COc1cc(C(C)C)c2c(c1)S(=O)(=O)N(COc1cc(=O)n3cccc(OCCN4CCCCC4)c3n1)C2=O`, for which the compound was called inactive in assay [1], in [15], in [16], in assay [2], in [4] and in assay [5]. The result in assay [6], in [8], in [10], in [11] and in [12] was inactive. Moreover, the AC50 was 5 µM (active) in [3]; 7.87 µM (active) in assay [7]; 1.03 µM (active) in [9]; 7.59 µM (active) in [13]; 7.39 µM (active) in assay [14].

In the case of `S=P(N1CC1)(N1CC1)N1CC1`, the result in [15] and in assay [16] was inactive.

For the compound `c1ccc(C(O[C@@H]2CCCN(CCc3ccc4c(c3)OCO4)C2)c2ccccc2)cc1`, the call in assay [1], in [15], in assay [16], in [17], in assay [2] and in [3] was inactive. The result in [4], in [6], in [7], in assay [9], in [10] and in [11] was inactive. The compound was called inactive in [12], in assay [13] and in assay [14]. Further, the AC50 in assay [5] is 4.15 µM (active); in assay [8] it was 4.49 µM (active).

Consider `CCCCCCCCCCCCCCCCOS(=O)(=O)O`, for which the outcome in assay [15] and in [16] was inactive.

Take `OC(CCl)CCl`: the call in assay [1], in assay [15], in assay [16], in assay [17], in assay [2] and in [3] was inactive. Further, the call in assay [4], in assay [5], in [6], in [7], in assay [8] and in assay [9] was inactive. The result in [10], in [11], in [12], in assay [13] and in [14] was inactive.

`CC(C)C(=O)Nc1ccc([N+](=O)[O-])c(C(F)(F)F)c1`: the concentration at half-maximal activity (AC50) was 5.21 µM (active) in [1]; 4.66 µM (active) in [4]; 30.8 µM (active) in assay [5]; 6.55 µM (active) in assay [6]; 5.47 µM (active) in [9]; 34.4 µM (active) in assay [11]. In addition, the half-maximal activity concentration (AC50) in [13] was 5.73 µM (active). Moreover, the result in assay [15], in assay [16], in assay [17], in [2], in [3] and in assay [7] was inactive. Further, the call in [8], in assay [10], in assay [12] and in [14] was inactive.
